An excerpt weighted towards active compounds, which were near 6% of everything screened.
DRD3 antagonist = D3 dopamine receptor (human) antagonism | AID 652054 | 360,000 compounds, 2.5% hits | P35462 | D3R cells, DiscoveRx beta-arrestin luminescence, antagonist mode; hits give low values | max response, negative = inhibition, %; in the data active means max response below about -50%; inconclusive means no clear call, values can overlap the other calls
Target sequence (P35462 whole entry, looked up): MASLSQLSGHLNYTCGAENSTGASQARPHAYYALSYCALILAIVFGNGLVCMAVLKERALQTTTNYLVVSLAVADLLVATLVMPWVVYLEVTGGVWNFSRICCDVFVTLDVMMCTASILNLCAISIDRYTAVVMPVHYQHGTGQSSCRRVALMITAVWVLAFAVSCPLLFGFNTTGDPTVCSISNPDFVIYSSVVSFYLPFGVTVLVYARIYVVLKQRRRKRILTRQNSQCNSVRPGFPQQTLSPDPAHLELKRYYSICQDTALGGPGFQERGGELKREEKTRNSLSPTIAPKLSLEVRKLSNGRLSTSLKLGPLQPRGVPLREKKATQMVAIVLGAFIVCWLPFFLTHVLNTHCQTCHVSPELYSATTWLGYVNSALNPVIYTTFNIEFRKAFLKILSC
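Cells expressing the human receptor were seeded at 1500 cells/well, incubated overnight at 37 degrees C in 5% CO2, then exposed to library compounds with dopamine controls for 90 minutes at 37 degrees C before luminescent detection.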
D1 potentiator = potentiators of human D1 dopamine receptor; P21728; HEK293 TREx D1 cells, calcium flux, dopamine EC20 potentiation; potentiation, % at 10 µM; 360,000 compounds, 0.036% hits; in the data active means potentiation above about 30%
D1 antag = human D1 dopamine receptor antagonism. P21728. 360,000 compounds, 3.2% hits. HEK293 TREx D1 cells, calcium flux, dopamine EC80; hits give low values. activity change, negative = inhibition, % at 10 µM; in the data active means activity change below about -30%
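Using tetracycline-induced force-coupled D1 Hek293 cells and a calcium dye, signals were followed for 180 s after compound, then for 180 s after EC80 dopamine, to detect inhibitors.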
D3 ag = D3 dopamine receptor (human) agonism; AID 652048; max activation, %; P35462; D3R DiscoveRx beta-arrestin cells, luminescence, 90 min; 410,000 compounds, 0.58% hits; in the data active means max activation above about 30%
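Agonist mode: compounds and dopamine controls were applied to plated cells for 90 min at 37 degrees C after an overnight attachment at 1500 cells/well. Luminescent read-out followed 30 - 60 minutes at room temperature with DiscoveRx detection reagent.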
D1 ag = activates the human D1 dopamine receptor; P21728; HEK293 T-REx D1 cells, calcium flux, agonist mode; activation, % at 2 µM; 360,000 compounds, 1% hits; in the data active means activation above about 30%
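Inducible HEK293 T-REx D1 cells, force-coupled to calcium signalling, were plated at 4000 cells/well with tetracycline and held overnight at 30 C. After no-wash calcium dye loading, compound-evoked calcium rise over 180 s flagged agonists.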
Each line names hits and unclear results; the compound was inactive in the other large screens.

CN1CCN(S(=O)(=O)c2ccc(NCc3ccc4c(c3)OCO4)nc2)CC1	D1 antag -33
Cc1ccc(OCCCC(=O)Nc2ccc3c(c2)OCO3)cc1	DRD3 antagonist -51.9
O=C(O)CCN1CCc2ccccc2C1c1ccncc1 (centres undefined)	DRD3 antagonist -58.4
COc1cccc(OCc2cc(C(=O)N(Cc3ccccc3)CC3CC3)no2)c1	D1 ag 48
Cc1cc(C)c(-n2nnnc2SCC(=O)c2cccs2)c(C)c1	D1 antag -42
COc1ccc(NS(=O)(=O)c2csc(C(N)=O)c2)cc1	none
COc1cccc(C(=O)Oc2c(CN3CCOCC3)cc(Cl)c3cccnc23)c1	none
COc1ccc(Br)cc1Cn1nnc(C(=O)Nc2cccc(SC)c2)c1N	none (no result: DRD3 antagonist)
COc1ccc(CCN(C)C2CCCN(S(=O)(=O)c3ccccc3F)C2)cc1OC (centres undefined)	D1 antag -32
CC(=O)c1ccc(NC(=O)Nc2ccc3snnc3c2)cc1	D1 antag -74, D1 ag 46 (no result: DRD3 antagonist)
CCN(CC)S(=O)(=O)c1cccc(NC2=NCCCCC2)c1	D1 antag -36
Cc1cccc(NC(=O)CSC2=NN3CCCC(=O)N=C3S2)c1C	D1 antag -33
O=C(Nc1ccc(Cl)cc1)NC1CCCCC1	none
CC1(C)Cc2cccc(C(=O)NC3CCN(Cc4ccccc4)CC3)c2O1	DRD3 antagonist -77
Cc1nc(C(=O)Nc2ccccc2)sc1C1(C)CC(c2cccc([N+](=O)[O-])c2)=NO1 (centres undefined)	D1 antag -33
COc1ccc(C(CNS(=O)(=O)c2ccc(NC(C)=O)c(OC)c2)N2CCCCC2)cc1 (centres undefined)	none (no result: D1 potentiator, D1 antag, D1 ag)
Cc1ccc(OCCSc2nc3ccccc3n2CC(=O)N2CCOCC2)c(C)c1	none (no result: DRD3 antagonist)
N#Cc1c2ccc(O)cc2n2ccccc12	D3 ag 43, D1 ag 58
COc1ccc(-c2csc(C(O)c3ccc(OC)cc3)n2)cc1 (centres undefined)	none (no result: D1 potentiator, D1 antag, D1 ag)
CCc1cccc(C)c1NC(=O)COCc1cc(-c2ccc3c(c2)OCO3)on1	none (no result: DRD3 antagonist)
Cc1occc1-c1nnc(SCC(=O)Nc2nc(C(C)(C)C)cs2)o1	D1 ag 31 (no result: D1 antag)
COc1ccc(-c2noc(CCC(=O)NCCCN3CCN(c4ccc(F)cc4)CC3)n2)cc1	D1 antag -73, D1 ag 35
Cc1cc(OCc2cc(C(=O)N3CCN(C)C(=O)[C@@H]3C)no2)cc(C)c1Cl	D1 antag -31
Cc1onc(-c2ccccc2)c1C(=O)N1CCN(C(=O)c2ccco2)CC1	DRD3 antagonist -125
CCc1nonc1NC(=O)c1oc2cc(Br)ccc2c1C	none
O=c1c2oc3ccccc3c2n(Cc2ccccc2Cl)c(=O)n1Cc1ccc2c(c1)OCO2	none (no result: DRD3 antagonist)
O=c1c2ccccc2[nH]c(=S)n1CCN1CCc2ccccc2C1	DRD3 antagonist -90
Cc1ccc(Cl)cc1N1CCN(c2nc3ccccc3c3nc(-c4cccnc4)nn23)CC1	none (no result: DRD3 antagonist)
CCCN(CCC)C(=O)C1CCN(c2cc(C)nc3c(-c4ccc(Cl)cc4)c(C)nn23)CC1	none (no result: DRD3 antagonist)
COc1ccc2nc(SCC(=O)N3CC(=O)Nc4ccccc43)c(C#N)cc2c1	D1 antag -30.2, D1 ag 32.3
CCCN1C(=O)/C(=C/c2c(N3CCNC(=O)C3CC(=O)OC)nc3c(C)cccn3c2=O)SC1=S (centres undefined)	D1 antag -30, D1 ag 265 (no result: DRD3 antagonist, D3 ag)
Cc1cc(C)c(S(=O)(=O)NCC(c2ccc(N(C)C)cc2)N2CCc3ccccc32)c(C)c1 (centres undefined)	none (no result: DRD3 antagonist)
Cc1cccc(-c2nc(SCC(=O)Nc3cccc(C(F)(F)F)c3)n3[nH]c(=O)cc3n2)c1	none (no result: DRD3 antagonist)
COc1ccc(OC)c(CNS(=O)(=O)c2ccc3c(c2)CCCN3C(C)=O)c1	none (no result: DRD3 antagonist)
N#C/C(=C(/O)c1ccc(Cl)cc1)c1nc2ccccc2[nH]1	none
O=C(COc1ccc2c3c(c(=O)oc2c1)CCCC3)NCCN1CCOCC1	none
S=C(Nc1ccc(Oc2ccccc2)cc1)NC1CCCC1	none
COc1ccc(S(=O)(=O)n2nc(C)c(S(=O)(=O)N3CCC(C)CC3)c2C)cc1C	none (no result: DRD3 antagonist)
Fc1ccc(CN2CCN3CCCC3C2C2CCCCC2)cc1F (centres undefined)	DRD3 antagonist -78.4
CCCc1cc(C(=O)NNC(=S)NCC)c2ccccc2n1	DRD3 antagonist -56

Screening results (PubChem)
